Rows were chosen to be rich in hits. Some 2.4% of all compounds tested hit in one or more screens of this group.
D2 antagonist – antagonizes the human D2 dopamine receptor. P14416. HEK293 TREx D2 cells, calcium flux, dopamine EC80. inhibition, % at 10 µM. AID 485344. hit rate 2% among 340,000; in the data active means inhibition above about 30%; inactive means below that, where a call was filed; further: 0% is about no effect
Target sequence (P14416 whole entry, looked up): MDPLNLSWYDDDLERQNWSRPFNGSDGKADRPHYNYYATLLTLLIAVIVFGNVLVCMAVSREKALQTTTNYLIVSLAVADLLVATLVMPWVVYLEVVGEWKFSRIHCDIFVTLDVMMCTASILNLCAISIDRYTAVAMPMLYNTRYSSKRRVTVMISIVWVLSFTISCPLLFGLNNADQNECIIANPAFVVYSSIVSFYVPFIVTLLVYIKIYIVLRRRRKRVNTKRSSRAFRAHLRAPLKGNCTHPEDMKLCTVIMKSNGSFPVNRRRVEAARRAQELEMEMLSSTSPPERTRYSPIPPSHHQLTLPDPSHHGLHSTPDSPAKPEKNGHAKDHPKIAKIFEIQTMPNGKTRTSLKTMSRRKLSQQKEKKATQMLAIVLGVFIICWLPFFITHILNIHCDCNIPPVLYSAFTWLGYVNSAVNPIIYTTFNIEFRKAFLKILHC
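Compounds are added to dye-loaded, induced HEK293 T-REx cells coupled to calcium release via D2; after a 3 min kinetic read an EC80 dopamine stimulus is given and fluorescence is recorded for 3 more min.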
D2 PAM-1 – potentiates the human D2 dopamine receptor allosterically; P14416; DiscoveRx D2 beta-arrestin cells, luminescence, 90 min; 100% = 57 uM dopamine signal; potentiation, % (no concentration beside the values); hit rate 0.23% among 360,000; in the data active means potentiation above about 50%; inconclusive means mostly about 30% to 49%
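PathHunter D2 cells, attached overnight at 37 deg C, received compound in DMSO plus dopamine at EC20 (50 nM final) for 90 min at 37 deg C. Beta-arrestin recruitment was read as luminescence after 1 h with detection reagent at ambient temperature.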
D2 ag-1 – activates the human D2 dopamine receptor. P14416. hit rate 0.084% among 360,000. DiscoveRx PathHunter D2 beta-arrestin, luminescence, 90 min; 100% = 57 uM dopamine signal. activation, % (test concentration not listed); in the data active means activation above about 40%; inconclusive means between about 15% and that limit
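Agonist mode: compounds alone added to overnight-plated D2 PathHunter cells for 90 min at 37 C, with 57 uM final dopamine (EC100) defining full response. Beta-arrestin recruitment detected by chemiluminescent reagent, read after 1 h at ambient temperature.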
D2 PAM-2 – positive allosteric modulators of human D2 dopamine receptor; P14416; HEK293 T-REx D2, calcium flux, EC20 dopamine potentiation; potentiation, % at 10 µM; hit rate 0.34% among 340,000; AID 485347;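 active means potentiation over 3 SD above the plate norm, cut at about 30% in these data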; further: 0% is about no effect
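Cells plated with tetracycline inducer and held overnight at 30 C; calcium dye loaded 30–90 min at room temperature; baseline taken, compound added and read 180 s; EC20 dopamine then added and read 180 s.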
D2 ag-2 – D2 dopamine receptor (human) agonism. HEK293 T-REx D2 cells, calcium flux agonist mode. activation, % at 2 µM. P14416. hit rate 0.53% among 340,000. AID 485358;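 active means activation over 3 SD above normal in the single-dose calcium agonist read, cut at about 30% in these data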; further: 0% is about no effect
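Tetracycline-induced HEK293 T-REx cells with force-coupled D2 receptor, plated overnight at 30 C, loaded with no-wash calcium dye. After a 10 s baseline, compound was pin-added and calcium flux read kinetically for 180 s; calcium rises flagged agonists.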
* marks the source's active call; other numbers are inactive results; ? = inconclusive; nt = not tested or not shown.

SMILES	D2 antagonist	D2 PAM-1	D2 ag-1	D2 PAM-2	D2 ag-2
Cc1cc(C)nc(N2CCC(C(=O)NCc3ccco3)CC2)n1	nt	-10	-2	nt	nt
O=S(=O)(c1ccccc1)N1CCCN(S(=O)(=O)c2ccccc2)CC1	3	-10	4	-4	0
Cc1cc(C)nc(N/N=C/C2=C(N3CCOCC3)C(=C\c3ccc(Cl)cc3)/CC2)n1	6	2	-8	6	2
Cc1ccc(C)c(NC(=O)COC(=O)CC2CC3CCC2C3)c1 (stereo not given)	nt	-6	-1	nt	nt
COc1ccc(NC(=O)CN2CCN(C(=O)c3ccco3)CC2)c(OC)c1	-9	4	10	-9	39*
COc1ccccc1C(C)NCC(=O)NCC(=O)Nc1ccc(F)c(F)c1F (stereo not given)	-1	-19	0	-11	0
COc1ccc(-c2sc(Nc3ccccc3)n[n+]2-c2ccc(F)cc2)cc1Br	-9	-10	-5	-4	2
CC(C)c1nn2c(=O)cc(COC(=O)c3ccccc3NC(=O)COc3ccccc3)nc2s1	nt	nt	nt	2	1
Cc1ccc(NC(=O)C(=O)NCC(c2ccc3c(c2)OCO3)N2CCN(C)CC2)c(C)c1 (stereo not given)	nt	nt	nt	-7	0
O=C(Cc1ccccc1)N/N=C/c1ccccc1Cl	31*	-12	-4	1	-1
O=C(CCc1ccc(Oc2cc([N+](=O)[O-])cc([N+](=O)[O-])c2)cc1)NC1CCCC1	5	3	?	-4	0
C/C(=N\NC(=S)NCC(C)(C)C)c1cc(F)cc(F)c1O	37*	-15	3	-17	2
Cc1ccc(O)c(C=Nc2cc(C)ccc2O)c1	nt	58*	7	nt	nt
CN(C)CCOC(c1ccccc1)c1ccccc1 (tested in a mixture with another compound)	-10	-15	-7	7	-3
C(=C\c1ccccc1)/C=N/N1CCN(Cc2ccccc2)CC1	40*	-12	-4	0	-1
CCSc1nnc2c(n1)OC1(CCCC1)Nc1ccccc1-2	39*	1	-2	1	-2
O=C(CN1C(=O)NC(Cc2ccccc2)C1=O)Nc1ccc(F)c(Cl)c1 (stereo not given)	33*	-2	5	3	1
Cc1ccc(N2CC(C(=O)Nc3ccc(Br)cc3)CC2=O)cc1 (stereo not given)	nt	nt	nt	-7	0
Cc1ccc(OCCN2CCN(c3nc(NCc4ccco4)c4ccccc4n3)CC2)cc1	38*	-35	2	-26	0
CC(C)CCNC(=O)CSCc1cnn(-c2ccccc2)c1-n1cccc1	nt	nt	nt	-16	-1
O=C(COc1ccccc1Cl)Nc1ccccc1C(=O)Nc1cccc(C(=O)O)c1	31*	-4	-1	-1	0
CC(C)c1ccc(NC2CCCN(C(=O)c3cccnc3)C2)cc1 (stereo not given)	16	-1	-1	-7	1
COc1ccc(S(=O)(=O)c2c(Nc3c(C)cccc3C)sc(C(=O)c3ccc(F)cc3)c2N)cc1	nt	nt	nt	4	0
CCOc1ccccc1OCCN1CCC(Cc2ccccc2)CC1	64*	-19	0	-18	-2
Cn1c(=O)c2c(SCC(=O)Nc3ccccc3C(F)(F)F)nc(C3CCCC3)nc2n(C)c1=O	nt	nt	nt	11	0
SMILES	D2 antagonist	D2 PAM-1	D2 ag-1	D2 PAM-2	D2 ag-2
CCOC(=O)c1ccc(OCC2c3cc(OC)c(OC)cc3CCN2C(=O)c2ccc(S(=O)(=O)N3CCCC3)cc2)cc1 (stereo not given)	nt	nt	nt	12	0
CCCOc1ccc(C2c3c(oc4ccccc4c3=O)C(=O)N2CCCN2CCOCC2)cc1 (stereo not given)	36*	3	-2	-3	1
CC(=O)c1cccc(NC(=O)COC(=O)c2ccc3c(c2)OCCO3)c1	39*	-15	-1	-10	0
CCSc1nnc(NC(=O)c2csc3c2CCCC3)s1	40*	-10	-2	-5	0
O=C(Nc1ccc(S(=O)(=O)Nc2ncccn2)cc1)c1cccnc1	42*	1	1	6	0
COc1cccc(N2C(=O)C(CC(=O)Nc3ccc(Cl)cc3)N(Cc3ccc4c(c3)OCO4)C2=O)c1 (stereo not given)	nt	nt	nt	nt	0
O=C(Cn1c(=O)n(Cc2nc(-c3ccccc3)no2)c(=O)c2cc3c(cc21)OCO3)Nc1ccc(Cl)cc1	nt	nt	nt	9	1
OCCCN1CCN(CCCOc2ccccc2-c2ccccc2)CC1	53*	-33	-5	-29	0
CC(C)(C)C(=O)NC1CC(=O)N(c2ccc3c(c2)OCCO3)C1 (stereo not given)	nt	nt	nt	12	-1
CC(C)CCN1CCN(Cc2cccs2)CC1CCO (stereo not given)	31*	-18	1	-20	14
Cn1c(=O)c2c(nc(N3CCOCC3)n2Cc2ccccc2)n(C)c1=O	nt	nt	nt	-5	0
O=C(Nc1nnc(C(F)(F)F)s1)c1ccc(Br)s1	35*	-6	-10	-18	19
COc1ccc(N2CCN(c3oc(/C=C/c4cc(OC)c(OC)c(OC)c4)nc3C#N)CC2)cc1	nt	nt	nt	6	nt
Cc1ccc(NC(=O)CCC(=O)c2ccccc2)cc1	nt	-7	0	nt	nt
CCOc1ccc(OCCn2nnc3ccccc3c2=O)cc1	7	-5	4	52*	-1
O=C(OCCCOC(=O)c1ccc([N+](=O)[O-])o1)c1ccc([N+](=O)[O-])o1	-1	53*	11	0	4
CC1CCC/C(=C\Nc2ccc(O)cc2)C1=O (stereo not given)	6	54*	13	10	0
COc1ccc(CCNC(=O)CSc2nc3[nH]ncc3c(=O)n2-c2ccccc2OC)cc1OC	37*	7	-1	9	3
Cn1cc(-c2cc3n(n2)CCC(=O)N3CC(=O)NCc2ccc(Cl)cc2)c2ccccc21	nt	nt	nt	-5	-2
CCN(CC)c1ccc(/C=C(/C#N)c2nc3ccc(C)cc3[nH]2)c(OC(C)C)c1	-2	-17	-6	-7	42*
COc1ccc(CCC(=O)NCc2nc3cccnc3n2Cc2ccccc2)cc1	nt	nt	nt	15	0
CC12CCC(=O)N1C(C(=O)N1CCN(c3ccccc3)CC1)CS2 (stereo not given)	19	-5	2	-9	1
Cc1nc(N2CCN(c3ccccn3)CC2)c2c(C)c(C(=O)N3CCN(c4cccc(Cl)c4)CC3)sc2n1	26	-5	-1	31*	2
CC(=NNC(=S)N1CC2CCC(CC2)C1)c1cnccn1	nt	97*	?	nt	nt

High-throughput results (PubChem BioAssay)
